ATXN viability: viability counter-screen for ATXN expression inhibitors; Potency, µM (doses to about 56.7 µM), most hits filed as cytotoxic; S2 cells (HEK-293 line with an ATXN2-luciferase reporter) viability, CellTiter-Fluor protease fluorescence, 24 h; 400,000 compounds, 0.49% hits; AID 651635; also: nearly all actives have a fitted effect of over 40% in size
Apoferritin bind: candidate novel general anesthetic via apoferritin binding | apoferritin/1-aminoanthracene competitive binding, fluorescence | 350,000 compounds, 0.074% hits | Potency, µM (doses to about 77.5 µM), actives largely listed as inhibitors; also: nearly all actives have a fitted effect of over 20% in size
Target sequence (P02791 2-175 limits assumed): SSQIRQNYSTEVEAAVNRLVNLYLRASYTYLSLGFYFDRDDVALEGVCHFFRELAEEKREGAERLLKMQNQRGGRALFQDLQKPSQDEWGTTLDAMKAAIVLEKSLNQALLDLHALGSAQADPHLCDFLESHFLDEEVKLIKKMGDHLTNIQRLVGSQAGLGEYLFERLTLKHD
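In PBS, apoferritin at 10 uM is loaded with 1-AMA from a 50% saturated solution. After 10 min of compound exposure at ambient temperature, reduced 535 nm fluorescence indicates probe displacement.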
HepG2 tox-1: kills HepG2 cells in TGF-b inhibitor counter-screen; AID 588856; 410,000 compounds, 0.76% hits; Potency, µM (series often up to 46.1 µM), actives largely listed as cytotoxic; HepG2 CAGA-GFP viability, ATP luminescence, 18 h
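HepG2 CAGA-GFP cells (1000/well, DMEM with 1% FBS) received compound, then TGF-beta at 500 pg/mL final, and were incubated 18 hours at 37 degrees C. Viability was read by CellTiter-Glo luminescence. Media-only wells were set as complete cell-killing and DMSO as no toxicity.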
TGFb SMAD3 inh: TGF-b pathway inhibition. HepG2 CAGA-GFP TGF-b/SMAD3 reporter, GFP fluorescence, 18 h; TGF-beta stimulated, 500 pg/mL final. Potency, µM (doses to about 46.1 µM), actives largely listed as inhibitors. 410,000 compounds, 1.2% hits. AID 588855; also: nearly all actives have a fitted effect of over 65% in size
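GFP signal (ex488/em500-530) from TGF-beta-stimulated HEPG2 CAGA-GFP cells, 500 pg/mL final, 18 h at 37 degrees C in DMEM plus 1% FBS, normalized to unstimulated and DMSO-stimulated controls.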
ATXN2 expr inh: reduces ATXN2 reporter expression in HEK-293 cells; HEK-293 ATXN2-luciferase reporter, luminescence, 24 h; Potency, µM (top dose mostly 57 µM), usual class: inhibitors; 360,000 compounds, 0.72% hits; AID 1745845; also: nearly all actives have a fitted effect of over 55% in size
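ATXN2-luciferase reporter cells (luciferase flanked by upstream and downstream ATXN2 gene portions) were treated 24 h at 37 °C with compounds at up to 57 uM. SteadyGlo luminescence gave expression; GF-AFC fluorescence gave viability.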
TGFb confirm: TGF-b pathway inhibition, cherry-pick retest; shares compounds with TGFb SMAD3 inh; 1,600 compounds, 63% hits; HepG2 CAGA-GFP TGF-b reporter, GFP fluorescence, 18 h; cells stimulated with TGF-beta, 500 pg/mL; Potency, µM (doses to about 46.1 µM), most hits filed as inhibitors; also: nearly all actives have a fitted effect of over 65% in size
HepG2 tox-2: toxic to HepG2 cells in TGF-b counterscreen. Potency, µM (top dose mostly 46.1 µM), most hits filed as inhibitors. HepG2 CAGA-GFP viability, ATP luminescence, 18 h; cells stimulated with TGF-beta, 500 pg/mL. shares compounds with TGFb SMAD3 inh. 1,600 compounds, 27% hits. AID 720535; also: nearly all actives have a fitted effect of over 70% in size
TGFb CCL64 inh: TGF-b inhibition, CCL64 orthogonal assay | shares compounds with TGFb SMAD3 inh | CCL64 CAGA-GFP reporter, TGF-b stimulated, GFP fluorescence, 18 h | Potency, µM (doses to about 46.1 µM), most hits filed as inhibitors | 1,600 compounds, 41% hits; also: nearly all actives have a fitted effect of over 65% in size
TGFb COP inh: TGF-b inhibition validated with COP promoter. shares compounds with TGFb SMAD3 inh. HepG2 COP-GFP TGF-b reporter, GFP fluorescence, 18 h; cells stimulated by added recombinant TGF-beta. Potency, µM (top dose mostly 46.1 µM), usual class: inhibitors. 1,600 compounds, 3% hits. AID 720537; also: nearly all actives have a fitted effect of over 70% in size
SK-N-SH 3D tox: reduced viability of SK-N-SH 3D spheroids, orthogonal test; Potency, µM (titrated, usually from 30.7 µM), most hits filed as inhibitors; 65 compounds, 70% hits; SK-N-SH 3D spheroid viability, PI/Hoechst imaging, 72 h; AID 1347135; shares compounds with ATXN2 expr inh
SJGBM2 3D viab: lowers viability of SJ-GBM2 3D spheroids; shares compounds with ATXN2 expr inh; SJ-GBM2 3D spheroid viability, PI/Hoechst imaging, 72 h; Potency, µM (titrated, usually from 30.7 µM), actives largely listed as inhibitors; 65 compounds, 80% hits
Daoy spheroid: kills Daoy spheroids in orthogonal 3D test; 65 compounds, 50% hits; Daoy 3D spheroid viability, PI/Hoechst imaging, 72 h; shares compounds with ATXN2 expr inh; Potency, µM (titrated, usually from 30.7 µM), actives largely listed as inhibitors
TC32 3D caspase: activates caspase in TC32 3D spheroids. 65 compounds, 30% hits. Potency, µM (highest dose often 30.7 µM), usual class: inhibitors. shares compounds with ATXN2 expr inh. TC32 3D spheroids, caspase-3/7 fluorescence imaging, 24 h. AID 1347138
TC32 3D tox: TC32 3D spheroid viability loss; Potency, µM (highest dose often 30.7 µM), usual class: inhibitors; TC32 3D spheroid viability, PI/Hoechst imaging, 72 h; shares compounds with ATXN2 expr inh; 65 compounds, 60% hits
MG63 spheroid: kills MG-63 (6-TG R) spheroids in orthogonal 3D test; 65 compounds, 50% hits; AID 1347140; Potency, µM (highest dose often 30.7 µM), hits mostly inhibitors; shares compounds with ATXN2 expr inh; MG-63 (6-TG R) 3D spheroid viability, PI/Hoechst imaging, 72 h
RD 3D tox: kills RD rhabdomyosarcoma spheroids in orthogonal 3D test; RD rhabdomyosarcoma 3D spheroid viability, PI/Hoechst imaging, 72 h; Potency, µM (top dose mostly 30.7 µM), actives largely listed as inhibitors; shares compounds with ATXN2 expr inh; 65 compounds, 50% hits
Hits are given with their value; ! = repeats disagree. A selection: hits, their analogues and other compounds. The true share with any hit is near 2.4%. Calls follow the shape of the dose curve; as a rule, active = well fitted curve in the direction sought with a large enough effect; inconclusive = small, poorly fitted or top-dose-only effect, or another doubt; inactive = no such curve, though single readings can be large; an effect the other way counts as inactive or inconclusive.

`CC1(C)C(=O)[C@@H]2OC2[C@@]2(C)C1CC(O)[C@]1(C)C2CC[C@@]2(C)C(c3ccoc3)OC(=O)C3OC312` (stereo partly specified) gave Apoferritin bind inactive.
`COC(=O)c1ccc(CN2CCN(Cc3ccccc3)CC2)cc1` gave ATXN viability inactive, Apoferritin bind inactive, HepG2 tox-1 inactive, TGFb SMAD3 inh inactive and ATXN2 expr inh inactive.
Screening Cc1ccc(-c2nnc(Nc3ccc(Br)cc3)c3ccccc23)cc1S(=O)(=O)NCc1nc2ccccc2[nH]1 returned ATXN viability inactive, Apoferritin bind inactive, HepG2 tox-1 inactive, TGFb SMAD3 inh inconclusive and ATXN2 expr inh inactive.
For C[N+]1([O-])[C@@H]2CC[C@H]1CC(OC(=O)[C@@H](CO)c1ccccc1)C2 (stereo partly specified) the results were Apoferritin bind inactive.
For CCN1C[C@@]2(COC)CCC(OC)[C@]34C5C[C@]6(O)[C@@H](OC)C[C@](OC(C)=O)(C([C@H](OC)C23)[C@H]14)C5[C@H]6OC(=O)c1ccc(OC)cc1 (stereo partly specified) the results were Apoferritin bind inactive.
COc1ccc(-n2nnnc2C(c2cccc(OC)c2OC)N2CCC(n3c(=O)[nH]c4ccccc43)CC2)cc1 (stereo unspecified) was read as ATXN viability inconclusive, HepG2 tox-1 inactive, TGFb SMAD3 inh inconclusive and ATXN2 expr inh inactive.
For O=c1[nH]c2ccc(Cl)cc2c(N[C@@H]2CN3CCC2CC3)c1-c1nc2ccccc2[nH]1 the results were ATXN2 expr inh 0.068µM, SK-N-SH 3D tox 0.13µM, SJGBM2 3D viab 0.091µM, Daoy spheroid 0.72µM, TC32 3D caspase 18µM, TC32 3D tox 13µM, MG63 spheroid 6.4µM and RD 3D tox inconclusive.
`CN(CC(=O)O)C(=O)[C@H](Cc1ccccc1)NC(=O)[C@@H](CCCN=C(N)N)NC(=O)[C@@H](N)Cc1ccc(O)cc1` gave Apoferritin bind inactive.
For CCC(=O)C(CCN(C)C)(c1ccccc1)c1ccccc1 the results were ATXN viability inactive and ATXN2 expr inh inactive.
`CCC(C)n1c(=O)[nH]c(C)c(Br)c1=O` (stereo unspecified) gave Apoferritin bind inactive.
O=C(/C=C/c1ccccc1)C1C(=O)c2ccccc2C1=O was read as ATXN viability inactive, Apoferritin bind inactive, HepG2 tox-1 inactive, TGFb SMAD3 inh inactive and ATXN2 expr inh inactive.
Cc1oc(-c2cccc(Cl)c2)nc1CN1CCC(C(=O)NCCCN2CCN(c3ccc(F)cc3)CC2)CC1 was read as ATXN viability inactive, Apoferritin bind inactive, HepG2 tox-1 inactive, TGFb SMAD3 inh inconclusive and ATXN2 expr inh inactive.
`C#CC(O)(C=CCl)CC` (stereo unspecified) gave ATXN viability inactive and ATXN2 expr inh inactive.
For O=[N+]([O-])c1ccc(CNCCc2ccccc2)cc1 the results were ATXN viability inactive, Apoferritin bind inactive, HepG2 tox-1 inactive and TGFb SMAD3 inh inactive.
For CCOC(=O)NC(O)C(Cl)(Cl)Cl (stereo unspecified) the results were ATXN viability inactive and ATXN2 expr inh inactive.
`CN1C2CCC1CC(OC(c1ccc(F)cc1)c1ccc(F)cc1)C2` (stereo unspecified) gave Apoferritin bind inactive.
Nc1nc(F)nc2c1ncn2[C@@H]1O[C@H](CO)[C@@H](O)[C@@H]1O was read as ATXN viability inactive, Apoferritin bind inactive, HepG2 tox-1 inactive, TGFb SMAD3 inh 0.5µM, ATXN2 expr inh 1.7µM!, TGFb confirm 0.46µM, HepG2 tox-2 0.46µM, TGFb CCL64 inh inactive, TGFb COP inh inactive, SK-N-SH 3D tox 0.46µM, SJGBM2 3D viab 0.29µM, Daoy spheroid 0.36µM, TC32 3D caspase 3.6µM, TC32 3D tox 2µM, MG63 spheroid 0.2µM and RD 3D tox 1.4µM.
Screening CCC1C(c2cc(OC)c(OC)c(OC)c2)c2cc3c(cc2OC1N1CCCC1)OCO3 (stereo unspecified) returned ATXN viability inconclusive, HepG2 tox-1 inactive, TGFb SMAD3 inh 10µM, ATXN2 expr inh inactive, TGFb confirm inconclusive, HepG2 tox-2 inactive, TGFb CCL64 inh inconclusive and TGFb COP inh inactive.

Screens (PubChem BioAssay)
